Test results taken from article PMC4552634, “A New Set of Chemical Starting Points with Plasmodium falciparum Transmission-Blocking Potential for Antimalarial Drug Discovery” (PLoS ONE, 2015).
Hit rate of the full screen: of about 13,000 compounds, about 3,200 (25%) showed an effect of 50% or more. The list shows a part of the results.

Tested on: P. falciparum stage V gametocytes
Parameters: BacTiter-Glo ATP luminescence viability of purified stage V gametocytes in 384-well plates, per cent inhibition versus DMSO
Settings: 48 h, 5 µM; inhibitor

| Compound | % Inhibition |
| --- | --- |
| Cl.OCCNc1nc(Nc2cccc(O)c2)nc2ccccc12 [TCMDC-123747] | -37.65% |
| COc1ccc(CNCc2ccc(-c3cccc(-c4nc5ccc(C(F)(F)F)cc5[nH]4)c3)cc2)cc1 [TCMDC-132731] | -22.42% |
| O=C(Nc1ccc(-c2ccc(-c3nc4ccccc4[nH]3)s2)cc1)Nc1ccsc1 [TCMDC-133219] | 69.14% |
| CC(C)(C)c1nn(-c2ccccc2)c2[nH]c(=O)c(CNCc3ccc4c(c3)OCO4)cc12 [TCMDC-123910] | 11.81% |
| COc1ccc(C2=[N+]([O-])c3ccccc3C2=O)cc1 [TCMDC-123940] | -13.17% |
| CCOC(=O)c1c(CCc2ccc(C(F)(F)F)cc2)nc2c(c1-c1ccc(C(=O)N[C@@H](C)c3ccncc3)cc1)C(=O)N1CCC[C@@H]21 [TCMDC-138612] | 6.02% |
| COc1ccc(NC(=O)CCNc2cc(C)nc(NCCOc3ccccc3)n2)cc1 [TCMDC-134876] | 16.63% |
| CN(Cc1ccccc1)C1CCCN(c2cc(NC(=O)c3ccc(F)cc3)ccn2)C1 (stereo not drawn) [TCMDC-135021] | -22.03% |
| COc1cc2c(c(Cl)c1OC)CCN(Cc1ccccc1)CC2c1ccc(NC(=O)C(F)(F)F)cc1 (stereo not drawn) [TCMDC-132075] | 32.93% |
| O=c1cc(NCCCNCc2cc(Cl)c(Cl)cc2Cl)[nH]c2ccccc12 [TCMDC-139631] | -58.3% |
| CCOc1cc(C)c(C2CCN(CCCCNC(=O)c3ccc(NC(=O)c4ccc(Cl)cc4)cc3)CC2)cc1C [TCMDC-138282] | 41.56% |
| CC(C)CNCc1ccc(-c2ccc(CN(C(=O)NCCc3ccccc3)C3CCN(Cc4ccccc4)CC3)cc2)cc1 [TCMDC-140623] | 92.24% |
| O=C(Nc1ccc(C(F)(F)F)cc1)NC1CCN(CCCCCNC(=O)C2CC2c2ccc(Cl)c(Cl)c2)CC1 (stereo not shown) [TCMDC-136256] | 4.226% |
| Cc1cc(N[C@@H](CC(C)C)C(=O)Nc2ccccc2)nc(Nc2ccccc2)n1 [TCMDC-134743] | -20.12% |
| CCNc1cc(C(=O)N[C@@H](Cc2ccccc2)[C@H](O)CNC23CCC(CC2)C3)cc(N2CCCCS2(=O)=O)c1 [TCMDC-135371] | 58.44% |
| COc1ccc(NC(=O)[C@H](Cc2ccccc2)Nc2cc(C)nc(NCCc3ccccc3OC)n2)cc1 [TCMDC-134801] | 16.26% |
| COc1ccc(Cl)cc1N1CCN(CCCNC(=O)c2ccc(-c3nc4c(C)cccc4[nH]3)s2)CC1 [TCMDC-140050] | -10.33% |

| Compound | % Inhibition |
| --- | --- |
| CCN(C)c1cc(C(=O)N[C@@H](Cc2ccccc2)[C@H](O)CNC(C)(C)c2cccc(OC)c2)cc(N2CCCC2=O)c1 [TCMDC-134529] | 28.65% |
| COc1cccc2cc(C(=O)N[C@@H](CC(C)C)C(=O)N[C@H](/C=N/NC(=O)OC(C)(C)C)CC(=O)OC(C)(C)C)oc12 [TCMDC-136085] | 28.48% |
| CN1CCN(c2ccnc3ccc(NC(=O)Cc4ccc(Br)c5ccccc45)cc23)CC1 [TCMDC-139254] | 0.9853% |
| COc1ccc2nccc(NC(=O)OC3CCC(NCc4ccc5c(n4)NC(=O)CS5)CC3)c2c1 (stereo not shown) [TCMDC-141555] | -20.26% |
| CC(=O)Nc1ccc(C(=O)Nc2ccc(-c3cccc(-c4nc5ccc(F)cc5[nH]4)c3)cc2)cn1 [TCMDC-136822] | -42.62% |
| O=c1cc(NCCCNCc2ccc(Cl)c(Cl)c2)[nH]c2ccc(C(F)(F)F)cc12 [TCMDC-139407] | 4.234% |
| Cc1cc(-c2ccc(NC(=O)c3coc4ccc(N5CC(C)N(C)C(C)C5)cc34)cc2C)cc(C)n1 (stereo not drawn) [TCMDC-141310] | -15.05% |
| Nc1ncc(-c2cccc(CCN3CCOCC3)c2)cc1-c1nc2ccc(Br)cc2[nH]1 [TCMDC-133135] | 15.3% |
| N=C(N)Nc1nc(-c2ccc(NC(=O)Nc3cccc(-c4csc(NC(=N)N)n4)c3)cc2)cs1 [TCMDC-139559] | 111.8% |
| Br.CC[C@H]1CN2CCc3cc(OC)c(OC)cc3[C@@H]2C[C@@H]1CC1=NCCc2c1[nH]c1ccc(OCc3ccccc3)cc21 [TCMDC-137627] | 69.01% |
| CC1CN(c2cccc3c2nc(-c2cncc(C#N)c2)n3CCNCc2ccccc2)CC(C)O1 (stereo not shown) [TCMDC-133411] | 66.36% |
| Cc1cc(N2CCC(NS(=O)(=O)c3ccccc3)CC2)nc(Nc2cccc(C#N)c2)n1 [TCMDC-134213] | 22.13% |
| Cc1cc(N[C@@H](Cc2ccccc2)C(=O)Nc2ccccc2)nc(Nc2ccccc2)n1 [TCMDC-134736] | -2.834% |
| CC(=O)Nc1ccc2[nH]cc(C3CCN(CC4CCC(NC(=O)/C=C/c5ccc(Cl)c(Cl)c5)CC4)CC3)c2n1 (stereo not drawn) [TCMDC-140114] | 6.04% |
| COc1ccc(CCn2c(=N)c(C(=O)NC3CCCC3)cc3c(=O)n4ccccc4nc32)cc1 [TCMDC-124552] | 4.624% |
| CCOc1cc(-c2nnc3[nH]c(=O)n(C)c(=O)c3n2)ccc1OC(C)C [TCMDC-124558] | -22.82% |
| COc1ccc(Nc2nc(NCc3cccc(NS(C)(=O)=O)c3)cc(-c3ccc(OC)cc3)n2)cc1 [TCMDC-133457] | -11.45% |
